Experimental data taken from PubChem BioAssay (Tox21).
Several values for one entry are separate records, joined by “and”; a condition that tells them apart may be missing. Identical values can stand only once. Inconclusive results are not listed. Some structures have more than one record in an assay (separate samples or runs), and their calls can disagree. Activity calls are given as the source filed them. Unless noted, calls come from the whole dose curve.

Tests used:
[1] = Nuclear factor erythroid 2-related factor 2/antioxidant responsive element (Nrf2/ARE) small molecule agonists: qHTS cell viability counter screen in human keratinocytes (AID 1919968; active = well fitted curve in the direction sought with a large enough effect in the repeat runs; an effect the other way counts as inactive or inconclusive; note: nearly all actives have a fitted effect of over 55% in size); conditions: KeratinoSens HaCaT ARE cells viability, CellTiter-Fluor, 24 h; series mostly up to 92.4 µM
Method in brief: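 Stably transfected HaCaT (KeratinoSens), 1,500/well. Test agents in DMSO were applied for 23 h, 37 C/5% CO2. CellTiter-Fluor was incubated 1 h before the fluorescence read.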

[2] = Nuclear factor erythroid 2-related factor 2/antioxidant responsive element (Nrf2/ARE) small molecule agonists: luciferase reporter gene qHTS assay in human keratinocytes (AID 1919969); conditions: KeratinoSens HaCaT ARE-luciferase, luminescence, 24 h; series mostly up to 92.4 µM; note: nearly all actives have a fitted effect of over 35% in size; note: potency is the fitted concentration of half-maximal effect
[3] = target: Gonadotropin-releasing hormone receptor (Homo sapiens) (UniProt P30968); assay: Human gonadotropin-releasing hormone receptor (GnRHR) small molecule agonists, calcium flux assay in GnRHR-HEK293 cells (AID 1920063); conditions: calcium flux fluorescence, agonist mode; series mostly up to 57.6 µM; note: nearly all actives have a fitted effect of over 35% in size
Method in brief: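 Stable human GnRHR HEK293 line. 18 h plating, then calcium dye for 1 h at 37 C. Agonist-mode compound addition from DMSO stocks; fluorescence monitored 3 min.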

[4] = target: KiSS-1 receptor (Homo sapiens) (UniProt Q969F8); assay: Human kisspeptin (KISS1R) small molecule agonists, calcium flux assay in KISS1R-HEK293 cells (AID 1920064; active = well fitted curve in the direction sought with a large enough effect in the repeat runs; an effect the other way counts as inactive or inconclusive); conditions: KISS1R-HEK293, calcium flux fluorescence, agonist; series mostly up to 76.8 µM
Method in brief: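 After overnight (18 h) culture at 37 C/5% CO2, human KISS1R-HEK293 cells received calcium dye for 1 h, then test compound; emission at 540 nm (excitation 480 nm) was tracked for 3 min.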

[5] = G protein-coupled receptor (GPCR) small molecule agonists, calcium flux assay: HEK293 wild type cell line counter screen (AID 1920065); conditions: HEK293 WT calcium flux, fluorescence, agonist mode; series mostly up to 57.6 µM
Method in brief: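 Following 18 h incubation at 37 C/5% CO2, plates got calcium dye for 1 h; compounds, ATP or DMSO were then pinned in and fluorescence followed kinetically (480/540 nm).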

[6] = p53 small molecule agonists, cell-based qHTS assay with human liver microsomes (AID 1963577); conditions: HCT-116 p53RE-bla with human liver microsomes, ratio, 16 h; series mostly up to 66 µM;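 note: p53 response element beta-lactamase reporter cells with liver microsomes plus NADPH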
Method in brief: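 Reporter activation was measured by LiveBLAzer fluorescence intensity in p53RE-bla cells, which had been exposed to compounds for 16 h at 37 C alongside 0.5 mg/mL human liver microsomes and 0.5 mg/mL NADPH (final concentrations).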

[7] = p53 small molecule agonists, cell-based qHTS assay with rat liver microsomes (AID 1963578); conditions: HCT-116 p53RE-bla, beta-lactamase ratio, 16 h; series mostly up to 66 µM
Method in brief: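 Compound in DMSO added to p53RE-bla cells 5 h post-plating; rat microsomes/NADPH 0.5 mg/mL final; 16 h, 37 C; LiveBLAzer 2 h RT.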

[8] = p53 small molecule agonists, cell-based qHTS assay with human liver microsomes: qHTS cell viability counter screen (AID 1963579); conditions: p53RE-bla HCT-116 viability, ATP luminescence, 16 h, HLM; series mostly up to 66 µM; note: nearly all actives have a fitted effect of over 45% in size
Method in brief: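 HLM-supplemented (0.5 mg/mL final) and NADPH-supplemented (0.5 mg/mL final) p53RE-bla cultures, 4,000 cells per well, were dosed with compounds in DMSO for 16 h at 37 C; luminescent ATP detection (CellTiter-Glo, 30 min, room temperature) quantified surviving cells.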

[9] = p53 small molecule agonists, cell-based qHTS assay with rat liver microsomes: qHTS cell viability counter screen (AID 1963580); conditions: p53RE-bla HCT-116 + rat microsomes, ATP viability, 16 h; series mostly up to 66 µM; note: nearly all actives have a fitted effect of over 45% in size
Method in brief: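 Counter screen for cytotoxicity under metabolic activation: rat liver microsomes and NADPH, 0.5 mg/mL final each, added with compounds to p53RE-bla HCT-116 cells; 16 h at 37 C, then ATP luminescence read.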

[10] = p53 small molecule agonists, cell-based qHTS assay: qHTS cell viability counter screen (AID 1963581); conditions: p53RE-bla HCT-116 viability, ATP luminescence, 16 h; series mostly up to 66 µM; note: nearly all actives have a fitted effect of over 45% in size; note: potency is the fitted concentration of half-maximal effect
Method in brief: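 qHTS counter screen: 16 h compound exposure at 37 C of p53RE-bla HCT-116 cells (4,000 per well, seeded 5 h prior), cell viability by ATP luminescence.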

[11] = p53 small molecule agonists, cell-based qHTS assay (AID 1963582; active = well fitted activation curve with a large enough effect in the signal ratio in the repeat runs, not every such curve was filed as active; the % refers to the signal ratio); conditions: HCT-116 p53RE-bla reporter, beta-lactamase FRET ratio, 16 h; series mostly up to 66 µM
Method in brief: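 Measured: fluorescence from cleaved LiveBLAzer substrate. System: p53RE-bla cells, 16 h compound treatment at 37 C, 2 h substrate step at room temperature.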

[12] = target: Muscarinic acetylcholine receptor M1 (Homo sapiens) (UniProt P11229); assay: Cholinergic receptor muscarinic 1 (CHRM1) small molecule antagonists, cell-based qHTS assay (AID 1963588); conditions: CHRM1-CHO antagonist mode, calcium flux fluorescence; series mostly up to 61.5 µM; note: nearly all actives have a fitted effect of over 40% in size
Method in brief: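 Compounds were tested at 15 concentrations in three independent runs. Dye-loaded CHRM1-CHO cells were exposed 5 min at room temperature before stimulation by acetylcholine added at 50nM. Intracellular calcium was read kinetically on FDSS for 3 min.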

[13] = target: Muscarinic acetylcholine receptor M1 (Homo sapiens) (UniProt P11229); assay: Cholinergic receptor muscarinic 1 (CHRM1) small molecule agonists, cell-based qHTS assay (AID 1963589); conditions: CHRM1-CHO cells, agonist mode, calcium flux fluorescence; series mostly up to 76.8 µM; note: nearly all actives have a fitted effect of over 35% in size
Method in brief: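 Kinetic fluorescence (1 s intervals) of calcium-sensitive dye in human M1 CHO cells after compound addition; cells pre-incubated 18 h at 37 C/5% CO2 and dye-loaded 1 h.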

[14] = cAMP Responsive Elements (CRE) small molecule agonists, cell-based qHTS assay (AID 1963590); conditions: CRE-bla HEK293T, beta-lactamase FRET ratio, 3 h; series mostly up to 92.4 µM
Method in brief: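 Test agents in DMSO were incubated 3 h at 37 C/5% CO2 with CRE-bla HEK 293T cells seeded 18 h earlier; LiveBLAzer B/G FRET substrate was added and read after 2 h at room temperature.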

[15] = cAMP Responsive Elements (CRE) small molecule antagonists, cell-based qHTS assay (AID 1963591; active = well fitted inhibition curve with a large enough effect in the signal ratio in the repeat runs, not every such curve was filed as active; the % refers to the signal ratio); conditions: CRE-bla HEK293T, beta-lactamase FRET ratio; series mostly up to 92.4 µM
Method in brief: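 Reporter line CRE-bla HEK 293T in dialyzed-FBS DMEM; cells preincubated 18 h, treated 3 h with compound plus NKH477 (0.25 uM final); LiveBLAzer FRET, 2 h RT.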

[16] = target: Beta-2 adrenergic receptor (Homo sapiens) (UniProt P07550); assay: Adrenergic beta2 receptor (ADRB2) small molecule antagonists, cell-based qHTS assay (AID 1963592); conditions: CHO-ADRB2 cells, isoproterenol-stimulated cAMP HTRF ratio, 0.5 h; series mostly up to 92.4 µM; note: nearly all actives have a fitted effect of over 50% in size
Method in brief: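 Assay format: CHO-ADRB2 cells, 18-20hr seeding at 37C/5% CO2, then compound plus 1nM isoproterenol agonist mix for 0.5hr RT. Homogeneous time-resolved fluorescence cAMP detection after 1hr, expressed as 665/615 nm ratio.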

[17] = target: Beta-2 adrenergic receptor (Homo sapiens) (UniProt P07550); assay: Adrenergic beta2 receptor (ADRB2) small molecule agonists, cell-based qHTS assay (AID 1963593); conditions: CHO-ADRB2 cells, cAMP HTRF, 30 min; series mostly up to 92.4 µM;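 note: CHO cells stably overexpressing human ADRB2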
Method in brief: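 CHO cells stably over-expressing ADRB2 were plated overnight at 37C, then dosed with compounds plus a stimulation mix containing 100uM IBMX and 25uM Ro-20-1724 for 0.5hr at room temperature. cAMP was measured by HTRF competition, 1hr.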

[18] = target: D(2) dopamine receptor (Homo sapiens) (UniProt P14416); assay: Dopamine D2 receptor (DRD2) small molecule agonists, cell-based qHTS assay (AID 1963594); conditions: HEK293-DRD2 cAMP HTRF, agonist mode, 30 min; series mostly up to 92.4 µM; note: nearly all actives have a fitted effect of over 35% in size
Method in brief: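 HEK293 cells stably expressing DRD2 were cultured 24 h at 37 C, then given Ro20-1724 (0.1 mM final) and compounds for 10 min at room temperature. NKH477 (200nM) was then added for 30 min. cAMP was read by HTRF.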

[19] = target: D(2) dopamine receptor (Homo sapiens) (UniProt P14416); assay: Dopamine D2 receptor (DRD2) small molecule antagonists, cell-based qHTS assay (AID 1963595; active = well fitted inhibition curve with a large enough effect in the signal ratio in the repeat runs, with a control signal flat; the % refers to the signal ratio); conditions: HEK293-DRD2 cAMP HTRF antagonist mode; series mostly up to 92.4 µM
Method in brief: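 Stable D2 receptor HEK293 line, 24 h after seeding. Compound preincubated 10 min, then quinpirole (12 nM) with forskolin analogue NKH477 (200 nM), 30 min, room temperature. Detection by time-resolved FRET of cAMP.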

[20] = target: 5-hydroxytryptamine receptor 2A (Homo sapiens) (UniProt P28223); assay: 5-hydroxytryptamine receptor 2A (HTR2A) small molecule agonists, cell-based qHTS assay (AID 1963587); conditions: HTR2A-CHO cells, calcium flux fluorescence, agonist mode; series mostly up to 76.8 µM; note: nearly all actives have a fitted effect of over 30% in size
Method in brief: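 HTR2A-CHO cells, plated 18 h at 37 C/5% CO2, dye-loaded 1 h at 37 C; compounds in DMSO added by pin tool (agonist mode). Intracellular calcium flux read as kinetic fluorescence on FDSS over 2 min at 1 s intervals.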

Measured: Potency

KiSS-1 receptor (Homo sapiens), sequence (Q969F8 whole entry, looked up): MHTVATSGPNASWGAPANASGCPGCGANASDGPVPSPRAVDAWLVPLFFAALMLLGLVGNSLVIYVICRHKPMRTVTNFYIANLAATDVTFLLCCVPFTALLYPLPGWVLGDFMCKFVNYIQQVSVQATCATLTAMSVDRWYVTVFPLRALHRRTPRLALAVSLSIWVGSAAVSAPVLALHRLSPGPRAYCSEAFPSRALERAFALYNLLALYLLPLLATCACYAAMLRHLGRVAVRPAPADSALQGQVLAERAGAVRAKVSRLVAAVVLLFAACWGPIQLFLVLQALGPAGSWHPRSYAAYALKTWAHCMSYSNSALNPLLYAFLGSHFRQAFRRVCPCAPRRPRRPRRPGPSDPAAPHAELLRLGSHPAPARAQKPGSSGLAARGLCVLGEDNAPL
Gonadotropin-releasing hormone receptor (Homo sapiens), sequence (P30968 whole entry, looked up): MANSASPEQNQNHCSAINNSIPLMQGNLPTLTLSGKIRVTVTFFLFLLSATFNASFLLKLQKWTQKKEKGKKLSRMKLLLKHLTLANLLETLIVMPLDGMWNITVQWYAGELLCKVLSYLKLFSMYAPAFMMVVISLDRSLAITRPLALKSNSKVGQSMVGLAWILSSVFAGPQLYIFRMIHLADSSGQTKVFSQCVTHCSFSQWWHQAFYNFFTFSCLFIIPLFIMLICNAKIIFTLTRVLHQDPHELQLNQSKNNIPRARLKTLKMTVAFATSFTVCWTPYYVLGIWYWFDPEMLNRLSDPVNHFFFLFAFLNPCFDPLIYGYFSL
D(2) dopamine receptor (Homo sapiens), sequence (P14416 whole entry, looked up): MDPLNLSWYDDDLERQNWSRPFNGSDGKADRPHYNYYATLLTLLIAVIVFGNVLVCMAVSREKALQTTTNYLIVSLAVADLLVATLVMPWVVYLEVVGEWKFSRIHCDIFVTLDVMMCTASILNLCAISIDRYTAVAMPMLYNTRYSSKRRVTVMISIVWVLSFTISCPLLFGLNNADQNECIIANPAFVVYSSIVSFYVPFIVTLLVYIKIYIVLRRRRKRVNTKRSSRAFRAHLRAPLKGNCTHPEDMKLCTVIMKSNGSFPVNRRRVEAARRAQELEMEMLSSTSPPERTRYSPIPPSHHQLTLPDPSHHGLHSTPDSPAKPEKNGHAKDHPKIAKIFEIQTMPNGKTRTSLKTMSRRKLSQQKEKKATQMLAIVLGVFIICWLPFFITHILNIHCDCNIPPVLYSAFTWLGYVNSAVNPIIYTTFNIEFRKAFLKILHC
Beta-2 adrenergic receptor (Homo sapiens), sequence (P07550 whole entry, looked up): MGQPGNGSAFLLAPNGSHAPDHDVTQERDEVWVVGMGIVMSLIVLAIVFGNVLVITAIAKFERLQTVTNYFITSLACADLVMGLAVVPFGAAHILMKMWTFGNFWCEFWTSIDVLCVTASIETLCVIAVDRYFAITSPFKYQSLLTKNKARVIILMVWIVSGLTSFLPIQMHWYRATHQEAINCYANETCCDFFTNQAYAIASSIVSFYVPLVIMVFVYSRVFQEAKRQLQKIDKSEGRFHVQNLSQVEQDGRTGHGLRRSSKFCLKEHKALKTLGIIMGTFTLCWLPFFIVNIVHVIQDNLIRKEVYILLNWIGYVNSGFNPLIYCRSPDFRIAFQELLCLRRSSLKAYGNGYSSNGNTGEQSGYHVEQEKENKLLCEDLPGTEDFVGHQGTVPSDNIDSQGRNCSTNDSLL
Muscarinic acetylcholine receptor M1 (Homo sapiens), sequence (P11229 whole entry, looked up): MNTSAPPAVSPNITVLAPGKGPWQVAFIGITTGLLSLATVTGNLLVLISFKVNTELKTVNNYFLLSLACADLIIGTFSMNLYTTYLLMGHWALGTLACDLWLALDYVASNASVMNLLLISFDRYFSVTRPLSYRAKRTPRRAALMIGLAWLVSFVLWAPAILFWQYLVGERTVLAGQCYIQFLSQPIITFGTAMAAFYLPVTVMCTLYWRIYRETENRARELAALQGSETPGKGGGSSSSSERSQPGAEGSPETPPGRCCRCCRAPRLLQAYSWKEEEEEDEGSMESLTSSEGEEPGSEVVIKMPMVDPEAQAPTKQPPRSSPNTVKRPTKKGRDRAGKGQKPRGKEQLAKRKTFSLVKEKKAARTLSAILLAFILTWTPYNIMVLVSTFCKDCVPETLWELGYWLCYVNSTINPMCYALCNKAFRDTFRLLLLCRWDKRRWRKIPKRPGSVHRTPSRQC
5-hydroxytryptamine receptor 2A (Homo sapiens), sequence (P28223 whole entry, looked up): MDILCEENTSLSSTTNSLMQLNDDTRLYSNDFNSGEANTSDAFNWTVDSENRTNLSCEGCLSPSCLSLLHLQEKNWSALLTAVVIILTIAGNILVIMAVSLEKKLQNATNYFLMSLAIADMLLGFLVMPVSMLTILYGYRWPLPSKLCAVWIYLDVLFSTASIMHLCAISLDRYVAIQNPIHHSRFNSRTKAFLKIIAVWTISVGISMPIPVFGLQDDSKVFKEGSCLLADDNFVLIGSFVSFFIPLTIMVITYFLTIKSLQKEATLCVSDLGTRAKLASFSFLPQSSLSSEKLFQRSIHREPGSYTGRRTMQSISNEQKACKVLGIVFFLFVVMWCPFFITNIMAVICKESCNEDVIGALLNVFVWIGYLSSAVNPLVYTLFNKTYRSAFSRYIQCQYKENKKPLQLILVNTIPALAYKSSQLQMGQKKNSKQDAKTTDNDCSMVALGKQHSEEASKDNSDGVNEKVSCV

O=C1C=CC(=O)O1
not listed: [20]
inactive: all other assays above

CCCC[C@H]1CN(CC2CCOCC2)C(=O)OC12CCN(C1(C)CCN(C(=O)c3c(C)ncnc3C)CC1)CC2
not listed: [20]
inactive: all other assays above

COC(=O)c1c(Cl)c(Cl)c(C(=O)OC)c(Cl)c1Cl
active: [2] 30.6 µM
not listed: [17] | [20]
inactive: all other assays above

C=CCOC(=O)CCCCCCCC
inactive: all assays above

CC1(C)[C@H]2CC[C@]1(C)[C@H](O)C2
not listed: [20]
inactive: all other assays above

NC(=O)NS(=O)(=O)c1ccc(Cl)cc1
not listed: [20]
inactive: all other assays above

CCC/C=C/CO
not listed: [20]
inactive: all other assays above

CCOC(/C=C(\C)CCC=C(C)C)OCC
not listed: [20]
inactive: all other assays above

O=c1[nH]c(=O)c2ccccc2o1
not listed: [12] | [14] | [20]
inactive: all other assays above

C=CC(=O)OCCCCCC
active: [10] 0.363 µM
not listed: [14] | [16] | [20]
inactive: all other assays above

ON=C1CCCCC1
inactive and 68.6 µM (active): [2]
not listed: [20]
inactive: all other assays above

COc1ccc(C#N)cc1
not listed: [19] | [20]
inactive: all other assays above

N[C@H]1C(O)O[C@H](CO)[C@@H](O)[C@@H]1O (some centres undefined)
not listed: [18] | [20]
inactive: all other assays above

CC1COc2ccccc2N1 (centres undefined)
active: [2] 54.5 µM
inactive: all other assays above

CCCCCCCC/C=C\CCCCCCCC(N)=O
not listed: [16] | [20]
inactive: all other assays above
